# PMC7862700, “An all-to-all approach to the identification of sequence-specific readers for epigenetic DNA modifications on cytosine”
# Target: T1, EHF (Homo sapiens, UniProt Q9NZC4 1-300)
# T1 sequence: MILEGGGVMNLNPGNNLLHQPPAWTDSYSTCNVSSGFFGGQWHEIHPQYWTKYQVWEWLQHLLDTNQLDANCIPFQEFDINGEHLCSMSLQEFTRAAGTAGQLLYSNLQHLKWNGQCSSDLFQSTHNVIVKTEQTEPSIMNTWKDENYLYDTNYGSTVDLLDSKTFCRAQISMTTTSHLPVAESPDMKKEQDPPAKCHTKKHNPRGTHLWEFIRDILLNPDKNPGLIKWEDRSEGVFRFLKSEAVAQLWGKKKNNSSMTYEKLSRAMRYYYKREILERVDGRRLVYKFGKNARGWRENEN
# Test: DAPPL (digital affinity profiling via proximity ligation, sequencing); 10 mM Tris-HCl pH 7.5, 50 mM NaCl, 1 mM DTT, 4% glycerol, room temperature, 30 min; GST-TFs on glutathione beads, 16-mer random dsDNA library, 0.1% formaldehyde crosslink after washing; high values mean tight binding
# Conditions: protein: recombinant; tags: N-terminal GST; dsDNA, one strand shown
# Summary of the method: (§1)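 A tag-only sample was pooled with DNA-barcoded human transcription factors that had been expressed in yeast as GST fusions and captured on glutathione beads. The pools were incubated for 30 min at room temperature with 200 nmole of a random double-stranded 16-mer DNA library in Tris/NaCl/DTT/glycerol buffer, then washed, crosslinked with 0.1% formaldehyde, proximity-ligated (BsaI/T4 ligase, 1 h, 37 °C), PCR-amplified and sequenced on an Illumina NextSeq500. Binding signal is each hexamer's read frequency for a factor divided by its frequency for the tag-only sample.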
row,Sequence,binding signal
1,AGCGAA,"1.06 fold enrichment (6-mer frequency, TF over GST control)"
2,CTAGAC,"1.01 fold enrichment (6-mer frequency, TF over GST control)"
3,GCGAAG,"1 fold enrichment (6-mer frequency, TF over GST control)"

# Target: SPIB (Homo sapiens, UniProt Q01892 1-262)
# Sequence (Q01892 whole entry): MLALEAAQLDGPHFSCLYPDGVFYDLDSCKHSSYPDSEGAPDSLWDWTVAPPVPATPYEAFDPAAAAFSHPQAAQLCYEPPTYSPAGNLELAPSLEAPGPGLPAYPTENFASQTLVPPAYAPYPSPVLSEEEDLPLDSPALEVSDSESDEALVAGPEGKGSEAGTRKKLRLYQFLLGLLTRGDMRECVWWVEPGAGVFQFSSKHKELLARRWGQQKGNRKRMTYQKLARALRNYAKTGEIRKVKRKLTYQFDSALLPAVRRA
# Test: as above
# Conditions: protein: recombinant; tags: N-terminal GST; dsDNA, one strand shown
# Summary of the method: as §1
row,Sequence,binding signal
1,TGCGAG,"1.03 fold enrichment (6-mer frequency, TF over GST control)"
2,GAATCA,"1.03 fold enrichment (6-mer frequency, TF over GST control)"
3,TTCGTG,"1.04 fold enrichment (6-mer frequency, TF over GST control)"

# Target: T2, ELK3 (Homo sapiens, UniProt P41970 1-407)
# T2 sequence: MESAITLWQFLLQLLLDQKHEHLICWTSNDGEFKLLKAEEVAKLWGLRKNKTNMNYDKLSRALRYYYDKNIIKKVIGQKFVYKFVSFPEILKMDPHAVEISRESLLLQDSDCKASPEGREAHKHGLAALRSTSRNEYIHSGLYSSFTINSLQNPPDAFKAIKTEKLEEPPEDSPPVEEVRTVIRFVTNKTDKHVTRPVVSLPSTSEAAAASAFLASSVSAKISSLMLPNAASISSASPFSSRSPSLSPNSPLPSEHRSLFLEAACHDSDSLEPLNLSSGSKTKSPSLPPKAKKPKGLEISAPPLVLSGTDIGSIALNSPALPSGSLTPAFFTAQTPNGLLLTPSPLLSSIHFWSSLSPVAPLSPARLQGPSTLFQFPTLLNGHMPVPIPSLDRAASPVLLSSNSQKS
# Test: as above
# Conditions: protein: recombinant; tags: N-terminal GST; dsDNA, one strand shown
# Summary of the method: as §1
row,Sequence,binding signal
1,CAAAGA,"1.03 fold enrichment (6-mer frequency, TF over GST control)"
2,GATAAG,"1.02 fold enrichment (6-mer frequency, TF over GST control)"
3,GTGGAT,"1.04 fold enrichment (6-mer frequency, TF over GST control)"
4,GGAAAG,"1 fold enrichment (6-mer frequency, TF over GST control)"

# Target: HSF1 (Homo sapiens, UniProt Q00613 1-529)
# Sequence (Q00613 whole entry): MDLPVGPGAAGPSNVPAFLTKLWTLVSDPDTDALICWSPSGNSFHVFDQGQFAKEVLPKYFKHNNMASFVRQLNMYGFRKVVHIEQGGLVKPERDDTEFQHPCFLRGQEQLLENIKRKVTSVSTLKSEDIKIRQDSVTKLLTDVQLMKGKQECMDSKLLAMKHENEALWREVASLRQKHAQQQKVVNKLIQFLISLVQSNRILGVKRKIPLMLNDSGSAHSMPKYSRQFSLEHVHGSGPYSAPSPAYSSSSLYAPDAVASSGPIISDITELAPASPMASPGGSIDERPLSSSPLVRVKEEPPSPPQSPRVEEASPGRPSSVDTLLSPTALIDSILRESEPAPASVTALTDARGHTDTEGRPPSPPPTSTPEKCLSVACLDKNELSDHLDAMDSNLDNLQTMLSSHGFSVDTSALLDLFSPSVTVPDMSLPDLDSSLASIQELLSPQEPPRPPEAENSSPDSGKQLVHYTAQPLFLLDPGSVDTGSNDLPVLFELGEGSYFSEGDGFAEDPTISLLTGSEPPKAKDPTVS
# Test: as above
# Conditions: protein: recombinant; tags: N-terminal GST; chain copies: 3; dsDNA, one strand shown
# Summary of the method: as §1
row,Sequence,binding signal
1,AGGATT,"1.78 fold enrichment (6-mer frequency, TF over GST control)"
2,GGAATA,"1.44 fold enrichment (6-mer frequency, TF over GST control)"
3,TGCGAG,"1.15 fold enrichment (6-mer frequency, TF over GST control)"
4,AGGGAT,"1.1 fold enrichment (6-mer frequency, TF over GST control)"
5,GGATAA,"1.2 fold enrichment (6-mer frequency, TF over GST control)"
6,GAAAGT,"1.26 fold enrichment (6-mer frequency, TF over GST control)"
7,GAATCA,"1.06 fold enrichment (6-mer frequency, TF over GST control)"
8,GAAGAT,"1.24 fold enrichment (6-mer frequency, TF over GST control)"
9,CAAAGA,"1.1 fold enrichment (6-mer frequency, TF over GST control)"
10,CGAGAA,"3.31 fold enrichment (6-mer frequency, TF over GST control)"
11,GCGAAC,"1.03 fold enrichment (6-mer frequency, TF over GST control)"
12,TAGAGA,"1.3 fold enrichment (6-mer frequency, TF over GST control)"
13,GGATCA,"1.1 fold enrichment (6-mer frequency, TF over GST control)"
14,TTAGTC,"1.17 fold enrichment (6-mer frequency, TF over GST control)"
15,CCAAGA,"1.03 fold enrichment (6-mer frequency, TF over GST control)"
16,GATAAG,"1.29 fold enrichment (6-mer frequency, TF over GST control)"
17,TTCGGG,"1.58 fold enrichment (6-mer frequency, TF over GST control)"

row,Sequence,binding signal
1,ATTAGA,"1.45 fold enrichment (6-mer frequency, TF over GST control)"
2,AGGATC,"1.08 fold enrichment (6-mer frequency, TF over GST control)"
3,GGATTA,"3.05 fold enrichment (6-mer frequency, TF over GST control)"
4,GAGATT,"1.25 fold enrichment (6-mer frequency, TF over GST control)"
5,GGATTC,"1.13 fold enrichment (6-mer frequency, TF over GST control)"
6,GATCTG,"1.07 fold enrichment (6-mer frequency, TF over GST control)"
7,TCAAGA,"1.12 fold enrichment (6-mer frequency, TF over GST control)"
8,CAGAAA,"1.99 fold enrichment (6-mer frequency, TF over GST control)"
9,GTGGAT,"1.01 fold enrichment (6-mer frequency, TF over GST control)"
10,AGCGAA,"1.02 fold enrichment (6-mer frequency, TF over GST control)"
11,AGAATC,"1.74 fold enrichment (6-mer frequency, TF over GST control)"
12,TTCGTG,"1.1 fold enrichment (6-mer frequency, TF over GST control)"
13,CTAGAC,"1.59 fold enrichment (6-mer frequency, TF over GST control)"
14,CAGAAC,"1.62 fold enrichment (6-mer frequency, TF over GST control)"
15,GGAAAG,"1.29 fold enrichment (6-mer frequency, TF over GST control)"
16,TCGTAA,"1.12 fold enrichment (6-mer frequency, TF over GST control)"
17,GCGAAG,"1.15 fold enrichment (6-mer frequency, TF over GST control)"

# Target: T3, SPIC (Homo sapiens, UniProt Q8N5J4 1-248)
# T3 sequence: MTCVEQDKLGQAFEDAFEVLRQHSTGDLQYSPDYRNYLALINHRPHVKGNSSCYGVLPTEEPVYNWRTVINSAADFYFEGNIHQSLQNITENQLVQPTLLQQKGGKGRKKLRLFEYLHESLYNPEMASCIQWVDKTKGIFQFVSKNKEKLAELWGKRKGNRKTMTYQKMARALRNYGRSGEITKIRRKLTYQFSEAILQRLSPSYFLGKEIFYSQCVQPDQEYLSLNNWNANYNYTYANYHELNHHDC
# Test: as above
# Conditions: protein: recombinant; tags: N-terminal GST; dsDNA, one strand shown
# Summary of the method: as §1
row,Sequence,binding signal
1,GCATGC,"1.07 fold enrichment (6-mer frequency, TF over GST control)"
2,GGGCAT,"1 fold enrichment (6-mer frequency, TF over GST control)"
3,CTGGGG,"1 fold enrichment (6-mer frequency, TF over GST control)"
4,AGGCAC,"1.03 fold enrichment (6-mer frequency, TF over GST control)"
5,GCGCGT,"1 fold enrichment (6-mer frequency, TF over GST control)"

# Target: CRX (Homo sapiens, UniProt O43186 1-299)
# Sequence (O43186 whole entry): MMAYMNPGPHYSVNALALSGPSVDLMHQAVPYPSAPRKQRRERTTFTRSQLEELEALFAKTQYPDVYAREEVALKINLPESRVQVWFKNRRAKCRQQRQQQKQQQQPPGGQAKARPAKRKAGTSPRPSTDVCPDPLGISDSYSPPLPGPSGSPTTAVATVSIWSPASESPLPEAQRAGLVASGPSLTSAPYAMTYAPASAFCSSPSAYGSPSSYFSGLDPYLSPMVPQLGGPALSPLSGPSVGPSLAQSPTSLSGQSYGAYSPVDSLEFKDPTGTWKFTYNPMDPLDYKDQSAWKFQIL
# Test: as above
# Conditions: protein: recombinant; tags: N-terminal GST; dsDNA, one strand shown
# Summary of the method: as §1
row,Sequence,binding signal
1,AGGATT,"2.82 fold enrichment (6-mer frequency, TF over GST control)"
2,GGAATA,"1.02 fold enrichment (6-mer frequency, TF over GST control)"
3,AGGGAT,"1.49 fold enrichment (6-mer frequency, TF over GST control)"
4,GGATAA,"1.75 fold enrichment (6-mer frequency, TF over GST control)"
5,GAATCA,"1.04 fold enrichment (6-mer frequency, TF over GST control)"
6,GAAGAT,"1.12 fold enrichment (6-mer frequency, TF over GST control)"
7,CAAAGA,"1.05 fold enrichment (6-mer frequency, TF over GST control)"
8,CGAGAA,"1.27 fold enrichment (6-mer frequency, TF over GST control)"
9,TAGAGA,"1.15 fold enrichment (6-mer frequency, TF over GST control)"
10,GGATCA,"1.53 fold enrichment (6-mer frequency, TF over GST control)"
11,TTAGTC,"1.57 fold enrichment (6-mer frequency, TF over GST control)"
12,GATAAG,"1.77 fold enrichment (6-mer frequency, TF over GST control)"
13,TTCGGG,"1 fold enrichment (6-mer frequency, TF over GST control)"
14,ATTAGA,"1.95 fold enrichment (6-mer frequency, TF over GST control)"
15,AGGATC,"1.2 fold enrichment (6-mer frequency, TF over GST control)"
16,GGATTA,"5.42 fold enrichment (6-mer frequency, TF over GST control)"
17,GAGATT,"1.57 fold enrichment (6-mer frequency, TF over GST control)"
18,GGATTC,"1.15 fold enrichment (6-mer frequency, TF over GST control)"
19,GATCTG,"1.09 fold enrichment (6-mer frequency, TF over GST control)"
20,TCAAGA,"1.03 fold enrichment (6-mer frequency, TF over GST control)"
21,CAGAAA,"1.07 fold enrichment (6-mer frequency, TF over GST control)"
22,GTGGAT,"1.25 fold enrichment (6-mer frequency, TF over GST control)"
23,AGAATC,"1.21 fold enrichment (6-mer frequency, TF over GST control)"
24,CTAGAC,"1 fold enrichment (6-mer frequency, TF over GST control)"
25,TCGTAA,"1.15 fold enrichment (6-mer frequency, TF over GST control)"

# Target: T4, ERF (Homo sapiens, UniProt P50548 1-548)
# T4 sequence: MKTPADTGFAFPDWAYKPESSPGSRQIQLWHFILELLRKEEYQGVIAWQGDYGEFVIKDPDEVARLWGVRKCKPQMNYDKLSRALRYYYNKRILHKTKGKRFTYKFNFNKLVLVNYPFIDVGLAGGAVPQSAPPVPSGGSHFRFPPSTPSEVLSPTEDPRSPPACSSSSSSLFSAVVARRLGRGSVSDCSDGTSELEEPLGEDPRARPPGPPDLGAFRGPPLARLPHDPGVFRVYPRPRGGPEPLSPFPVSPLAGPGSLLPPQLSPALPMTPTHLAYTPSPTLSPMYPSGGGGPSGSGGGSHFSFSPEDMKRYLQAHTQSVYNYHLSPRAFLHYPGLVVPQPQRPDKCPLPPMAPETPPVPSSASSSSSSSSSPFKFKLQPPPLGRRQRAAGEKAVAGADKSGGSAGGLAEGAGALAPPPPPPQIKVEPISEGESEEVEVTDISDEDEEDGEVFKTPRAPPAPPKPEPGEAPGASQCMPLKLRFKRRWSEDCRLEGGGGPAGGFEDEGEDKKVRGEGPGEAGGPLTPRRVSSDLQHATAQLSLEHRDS
# Test: as above
# Conditions: protein: recombinant; tags: N-terminal GST; dsDNA, one strand shown
# Summary of the method: as §1
row,Sequence,binding signal
1,GGAATA,"1.02 fold enrichment (6-mer frequency, TF over GST control)"
2,GCGAAC,"1.05 fold enrichment (6-mer frequency, TF over GST control)"
3,CCAAGA,"1.01 fold enrichment (6-mer frequency, TF over GST control)"

# Target: T5, SPDEF (Homo sapiens, UniProt O95238 1-335)
# T5 sequence: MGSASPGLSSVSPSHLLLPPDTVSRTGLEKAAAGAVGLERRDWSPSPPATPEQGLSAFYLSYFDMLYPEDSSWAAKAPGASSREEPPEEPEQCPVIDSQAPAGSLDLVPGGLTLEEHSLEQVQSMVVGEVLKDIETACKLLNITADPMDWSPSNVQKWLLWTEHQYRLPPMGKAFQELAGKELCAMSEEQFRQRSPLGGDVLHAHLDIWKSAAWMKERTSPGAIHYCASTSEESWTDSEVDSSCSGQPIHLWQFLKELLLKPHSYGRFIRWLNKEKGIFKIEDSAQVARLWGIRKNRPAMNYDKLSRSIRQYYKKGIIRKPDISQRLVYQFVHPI
# Test: as above
# Conditions: protein: recombinant; tags: N-terminal GST; dsDNA, one strand shown
# Summary of the method: as §1
row,Sequence,binding signal
1,AGGATT,"1.04 fold enrichment (6-mer frequency, TF over GST control)"
2,AGGATC,"1.2 fold enrichment (6-mer frequency, TF over GST control)"
3,GGATTA,"1.02 fold enrichment (6-mer frequency, TF over GST control)"
4,GGATTC,"1.07 fold enrichment (6-mer frequency, TF over GST control)"

# Target: T6, ETV7 (Homo sapiens, UniProt Q9Y603 1-341)
# T6 sequence: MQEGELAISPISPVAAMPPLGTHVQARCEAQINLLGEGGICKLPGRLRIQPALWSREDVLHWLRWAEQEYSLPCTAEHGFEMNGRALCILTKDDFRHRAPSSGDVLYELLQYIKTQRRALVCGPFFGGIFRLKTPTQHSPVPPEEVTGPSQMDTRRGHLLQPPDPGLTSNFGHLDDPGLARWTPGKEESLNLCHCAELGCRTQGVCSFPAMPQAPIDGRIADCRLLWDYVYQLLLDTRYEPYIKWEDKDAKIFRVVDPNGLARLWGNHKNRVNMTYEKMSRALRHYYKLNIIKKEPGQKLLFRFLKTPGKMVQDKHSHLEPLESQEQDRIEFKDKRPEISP
# Test: as above
# Conditions: protein: recombinant; tags: N-terminal GST; dsDNA, one strand shown
# Summary of the method: as §1
row,Sequence,binding signal
1,GAAAGT,"1 fold enrichment (6-mer frequency, TF over GST control)"
2,GAAGAT,"1 fold enrichment (6-mer frequency, TF over GST control)"
3,CGAGAA,"1.01 fold enrichment (6-mer frequency, TF over GST control)"
4,GCGAAC,"1.04 fold enrichment (6-mer frequency, TF over GST control)"
5,CAGAAA,"1.02 fold enrichment (6-mer frequency, TF over GST control)"
6,CAGAAC,"1.03 fold enrichment (6-mer frequency, TF over GST control)"
7,GGAAAG,"1.06 fold enrichment (6-mer frequency, TF over GST control)"
